Measured values as given in PubChem BioAssay (EPA / NIEHS).
Calls of active or inactive are those of the source. How the source made its calls: active means hit-call score of the fitted dose curve at least 0.9, where 1 is the maximum; inactive means score below 0.9.

What was measured:
[1] = ATG_GLI_CIS: Attagene CIS-FACTORIAL HepG2 Assay for human Zinc Finger Protein GLI1 (AID 2282945); conditions: HepG2, Attagene cis-factorial reporter mRNA, GLI element; actives raise or lower the signal
Summary of the method: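 Bidirectional curve fits relative to DMSO, using reporter mRNA levels from RT-PCR plus capillary electrophoresis. Cells were HepG2 transiently carrying cis-regulated reporter constructs, harvested 24 h after dosing.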

[2] = ATG_ISRE_CIS: Attagene CIS-FACTORIAL HepG2 Assay for human Interferon Regulatory Factor 1 (IRF1) binding to an Interferon-Stimulated Response Element (ISRE) (AID 2282948); conditions: HepG2 ISRE cis-reporter (Attagene), mRNA transcription readout; actives raise or lower the signal
Summary of the method: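 HepG2 cells transiently transfected with multiplexed cis-promoter reporter units; after 24 h compound exposure, reporter mRNA quantified by RT-PCR, FAM labelling, HpaI digestion and capillary electrophoresis. Bidirectional fit versus DMSO baseline.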

[3] = ATG_M_32_CIS: Attagene CIS-FACTORIAL HepG2 Assay for M32 Transcription Factor (Internal Marker) (AID 2282949); conditions: HepG2 Attagene cis-factorial M32 reporter, mRNA; actives raise or lower the signal;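 further: background control marker of the multiplexed CIS panel rather than a real target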
Summary of the method: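 Following 24 h chemical exposure of HepG2 cells transiently expressing cis-promoter reporter constructs, reporter transcript levels were determined by RT-PCR with fluorescent labelling and capillary electrophoresis, then fitted bidirectionally against DMSO.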

[4] = ATG_M_06_CIS: Attagene CIS-FACTORIAL HepG2 Assay for M06 Transcription Factor (Internal Marker) (AID 2282950); conditions: HepG2 Attagene CIS-FACTORIAL M06 internal marker reporter; actives raise or lower the signal
Summary of the method: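 One of many multiplexed endpoints: HepG2 reporter mRNA after 24 h dosing, detected by RT-PCR and capillary electrophoresis fluorescence; gain or loss of signal analysed against DMSO.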

[5] = molecular target: Hypoxia-inducible factor 1-alpha (Homo sapiens) (UniProt Q16665); test: ATG_HIF1a_CIS: Attagene CIS-FACTORIAL HepG2 Assay for human Hypoxia Inducible Factor 1 (HIF1A) (AID 2282951); conditions: HepG2 Attagene cis-factorial HIF1a reporter transcription; actives raise or lower the signal
Hypoxia-inducible factor 1-alpha (Homo sapiens), sequence (Q16665 whole entry, looked up): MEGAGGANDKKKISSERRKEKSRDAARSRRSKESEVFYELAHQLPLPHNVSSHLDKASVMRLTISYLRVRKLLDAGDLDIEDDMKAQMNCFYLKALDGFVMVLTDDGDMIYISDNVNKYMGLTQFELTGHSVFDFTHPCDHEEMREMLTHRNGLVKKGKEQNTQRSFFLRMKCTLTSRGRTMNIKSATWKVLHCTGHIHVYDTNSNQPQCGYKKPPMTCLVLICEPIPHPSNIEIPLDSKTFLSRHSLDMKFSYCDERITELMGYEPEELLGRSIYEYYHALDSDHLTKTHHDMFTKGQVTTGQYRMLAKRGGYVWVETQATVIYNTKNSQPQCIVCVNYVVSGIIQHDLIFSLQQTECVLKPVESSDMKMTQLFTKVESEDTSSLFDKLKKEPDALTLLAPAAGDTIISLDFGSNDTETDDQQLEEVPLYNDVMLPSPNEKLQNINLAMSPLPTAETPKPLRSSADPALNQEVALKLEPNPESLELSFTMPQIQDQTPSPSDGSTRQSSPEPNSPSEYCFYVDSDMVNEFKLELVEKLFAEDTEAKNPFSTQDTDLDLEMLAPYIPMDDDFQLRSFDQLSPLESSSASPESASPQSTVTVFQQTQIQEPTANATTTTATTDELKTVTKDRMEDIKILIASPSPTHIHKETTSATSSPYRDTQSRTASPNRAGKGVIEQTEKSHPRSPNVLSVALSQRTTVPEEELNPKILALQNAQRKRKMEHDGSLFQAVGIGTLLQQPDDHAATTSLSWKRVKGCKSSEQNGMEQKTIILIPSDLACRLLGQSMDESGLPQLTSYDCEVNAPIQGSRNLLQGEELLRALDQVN
Summary of the method: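 HepG2 cells transiently transfected with multiplexed cis-promoter reporter units; reporter mRNA read 24 h after dosing by RT-PCR, 6-FAM primer-extension labelling, HpaI digestion and capillary electrophoresis. Bidirectional fit versus DMSO baseline.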

[6] = molecular target: Hepatocyte nuclear factor 6 (Homo sapiens) (UniProt Q9UBC0); test: ATG_HNF6_CIS: Attagene CIS-FACTORIAL HepG2 Assay for human Hepatocyte Nuclear Factor 6 (HNF6) (AID 2282952); conditions: HepG2 Attagene cis-factorial HNF6 reporter transcription; actives raise or lower the signal
Hepatocyte nuclear factor 6 (Homo sapiens), sequence (Q9UBC0 whole entry, looked up, the tested form may be a part): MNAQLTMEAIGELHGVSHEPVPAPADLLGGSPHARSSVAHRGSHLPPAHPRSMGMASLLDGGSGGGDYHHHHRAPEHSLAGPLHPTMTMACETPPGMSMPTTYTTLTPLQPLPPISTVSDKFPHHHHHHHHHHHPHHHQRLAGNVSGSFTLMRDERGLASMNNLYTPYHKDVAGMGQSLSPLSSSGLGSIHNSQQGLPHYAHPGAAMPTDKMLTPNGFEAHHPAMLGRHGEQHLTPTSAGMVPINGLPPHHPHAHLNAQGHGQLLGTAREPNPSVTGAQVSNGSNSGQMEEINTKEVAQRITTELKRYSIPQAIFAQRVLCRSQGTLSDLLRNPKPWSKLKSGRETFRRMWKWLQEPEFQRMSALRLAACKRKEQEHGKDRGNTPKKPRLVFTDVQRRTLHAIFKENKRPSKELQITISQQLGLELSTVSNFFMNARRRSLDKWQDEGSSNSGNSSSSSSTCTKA
Summary of the method: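 HepG2 cells transiently transfected with cis-element-driven multiplexed reporter units measuring endogenous transcription factor activity. After 24 h exposure, reporter mRNA quantified by RT-PCR, FAM-labelled fragments and capillary electrophoresis; bidirectional fitting versus DMSO.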

[7] = ATG_MRE_CIS: Attagene CIS-FACTORIAL HepG2 Assay for human Metal Responsive Element (MRE) (AID 2282954); conditions: HepG2 MRE cis-reporter transcription, Attagene multiplex; actives raise or lower the signal
Summary of the method: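 After a 24 h chemical exposure, transiently transfected HepG2 cells yield RNA whose reporter sequences are amplified, FAM-labelled and sized by capillary electrophoresis. Curves are fitted bidirectionally relative to DMSO.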

[8] = ATG_PBREM_CIS: Attagene CIS-FACTORIAL HepG2 Assay for human Phenobarbital-responsive Enhancer Module (PBREM) (AID 2282955); conditions: HepG2 PBREM cis-reporter, Attagene multiplexed transcription; actives raise or lower the signal
Summary of the method: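 HepG2 cells transiently transfected with multiple cis-regulated reporter transcription units; endogenous factor activity at the PBREM element measured as reporter mRNA 24 h after dosing, via RT-PCR and capillary electrophoresis of fluorescent fragments; bidirectional fitting versus DMSO.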

[9] = molecular target: Paired box protein Pax-6 (Homo sapiens) (UniProt P26367); test: ATG_Pax6_CIS: Attagene CIS-FACTORIAL HepG2 Assay for human Paired Box 6 (PAX6) (AID 2282956); conditions: HepG2 CIS-FACTORIAL PAX6 reporter transcription, RNA readout; actives raise or lower the signal
Paired box protein Pax-6 (Homo sapiens), sequence (P26367 whole entry, looked up): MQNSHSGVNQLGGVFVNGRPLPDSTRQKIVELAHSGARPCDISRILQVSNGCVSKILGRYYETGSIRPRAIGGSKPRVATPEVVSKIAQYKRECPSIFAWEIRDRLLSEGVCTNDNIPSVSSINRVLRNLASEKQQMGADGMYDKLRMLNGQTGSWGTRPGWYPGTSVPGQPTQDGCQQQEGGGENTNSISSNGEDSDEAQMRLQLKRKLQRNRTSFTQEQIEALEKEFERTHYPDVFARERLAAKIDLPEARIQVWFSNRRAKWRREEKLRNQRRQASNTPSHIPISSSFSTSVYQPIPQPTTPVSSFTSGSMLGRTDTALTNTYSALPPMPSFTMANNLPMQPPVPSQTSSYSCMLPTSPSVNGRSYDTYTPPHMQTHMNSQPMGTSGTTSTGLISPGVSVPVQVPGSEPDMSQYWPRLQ
Summary of the method: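 HepG2 cells transiently transfected with multiplexed cis-promoter reporter units (endogenous TF activity) were dosed for 24 h. Reporter mRNA was quantified by RT-PCR, 6-FAM labeling, HpaI digestion and capillary electrophoresis; bidirectional fitting versus DMSO baseline.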

[10] = ATG_PXRE_CIS: Attagene CIS-FACTORIAL HepG2 Assay for human Pregnane X Receptor Element (PXRE) (AID 2282957); conditions: HepG2 Attagene CIS-FACTORIAL PXRE reporter, mRNA; actives raise or lower the signal
Summary of the method: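 HepG2 cells transiently transfected with cis-element-driven multiplexed reporter units; after 24 h chemical exposure, reporter mRNA measured by RT-PCR, 6-FAM labelling, HpaI digestion and capillary electrophoresis. Bidirectional fitting relative to DMSO.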

[11] = ATG_RORE_CIS: Attagene CIS-FACTORIAL HepG2 Assay for human RAR-related Orphan Receptor Element (RORE) (AID 2282959); conditions: HepG2 Attagene cis-factorial RORE reporter, mRNA; actives raise or lower the signal
Summary of the method: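 HepG2 cells transiently transfected with multiple cis-element reporter transcription units, exposed to chemical for 24 h. Reporter mRNA quantified by RT-PCR, 6-FAM primer-extension labeling, HpaI digestion and capillary electrophoresis; bidirectional fit versus DMSO baseline.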

[12] = molecular target: Transcription factor Sp1 (Homo sapiens) (UniProt P08047); test: ATG_Sp1_CIS: Attagene CIS-FACTORIAL HepG2 Assay for human Specificity Protein 1 (Sp1) (AID 2282961); conditions: HepG2 Sp1 cis-reporter transcription, actives raise or lower the signal
Transcription factor Sp1 (Homo sapiens), sequence (P08047 whole entry, looked up): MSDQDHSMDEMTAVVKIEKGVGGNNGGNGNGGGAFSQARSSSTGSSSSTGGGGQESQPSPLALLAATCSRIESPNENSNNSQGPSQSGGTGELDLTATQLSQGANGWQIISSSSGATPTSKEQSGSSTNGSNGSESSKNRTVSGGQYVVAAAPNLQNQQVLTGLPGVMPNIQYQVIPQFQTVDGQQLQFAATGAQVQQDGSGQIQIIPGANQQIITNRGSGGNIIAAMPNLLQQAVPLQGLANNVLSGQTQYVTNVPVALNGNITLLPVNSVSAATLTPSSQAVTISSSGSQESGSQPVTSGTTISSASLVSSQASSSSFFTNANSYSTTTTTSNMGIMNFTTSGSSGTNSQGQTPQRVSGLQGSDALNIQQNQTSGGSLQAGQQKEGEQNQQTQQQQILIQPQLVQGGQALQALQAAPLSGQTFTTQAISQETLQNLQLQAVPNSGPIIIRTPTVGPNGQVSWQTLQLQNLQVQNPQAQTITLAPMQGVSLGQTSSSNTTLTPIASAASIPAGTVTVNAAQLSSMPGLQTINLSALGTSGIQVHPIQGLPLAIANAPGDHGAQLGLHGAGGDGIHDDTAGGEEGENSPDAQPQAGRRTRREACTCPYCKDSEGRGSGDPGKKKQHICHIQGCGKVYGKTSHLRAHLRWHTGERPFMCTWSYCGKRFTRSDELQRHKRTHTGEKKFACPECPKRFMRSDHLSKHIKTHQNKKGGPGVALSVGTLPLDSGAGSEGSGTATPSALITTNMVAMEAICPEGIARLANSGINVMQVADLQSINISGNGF
Summary of the method: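 HepG2 cells transiently transfected with multiple reporter transcription units driven by cis-regulatory elements; Sp1-responsive reporter mRNA measured 24 h after dosing by RT-PCR and capillary electrophoresis fluorescence, fitted bidirectionally against DMSO baseline.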

[13] = molecular target: Signal transducer and activator of transcription 3 (Homo sapiens) (UniProt P40763); test: ATG_STAT3_CIS: Attagene CIS-FACTORIAL HepG2 Assay for human Signal Transducer and Activator of Transcription 3 (STAT3) (AID 2282963); conditions: HepG2, Attagene cis-factorial STAT3 reporter transcription; actives raise or lower the signal
Signal transducer and activator of transcription 3 (Homo sapiens), sequence (P40763 whole entry, looked up): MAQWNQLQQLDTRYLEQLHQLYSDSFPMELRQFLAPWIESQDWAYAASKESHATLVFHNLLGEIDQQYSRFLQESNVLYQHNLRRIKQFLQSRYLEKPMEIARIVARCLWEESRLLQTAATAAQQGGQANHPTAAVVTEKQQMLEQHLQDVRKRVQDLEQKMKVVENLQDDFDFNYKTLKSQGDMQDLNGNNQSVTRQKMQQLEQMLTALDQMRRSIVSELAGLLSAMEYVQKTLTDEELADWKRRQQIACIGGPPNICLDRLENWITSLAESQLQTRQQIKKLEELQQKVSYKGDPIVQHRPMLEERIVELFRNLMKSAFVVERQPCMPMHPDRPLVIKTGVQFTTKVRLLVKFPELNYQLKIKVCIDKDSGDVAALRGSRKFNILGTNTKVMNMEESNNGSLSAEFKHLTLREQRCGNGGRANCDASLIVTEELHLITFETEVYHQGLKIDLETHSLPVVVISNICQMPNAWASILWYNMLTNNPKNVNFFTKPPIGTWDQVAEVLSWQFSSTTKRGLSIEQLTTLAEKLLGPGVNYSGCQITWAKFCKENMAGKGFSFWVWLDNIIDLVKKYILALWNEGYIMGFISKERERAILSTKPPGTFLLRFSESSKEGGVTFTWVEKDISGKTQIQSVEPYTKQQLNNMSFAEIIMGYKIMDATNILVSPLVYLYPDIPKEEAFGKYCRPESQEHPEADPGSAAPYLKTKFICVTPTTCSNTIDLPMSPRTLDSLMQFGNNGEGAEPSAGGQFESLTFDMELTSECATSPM
Summary of the method: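 After a 24 h compound incubation, total RNA from MRTU-transfected HepG2 cells was converted to cDNA and reporter sequences PCR-amplified, labelled and profiled by capillary electrophoresis. Gain and loss of signal were referenced to DMSO.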

[14] = ATG_TA_CIS: Attagene CIS-FACTORIAL HepG2 Assay for human TA Basal Promoter (AID 2282964); conditions: HepG2 Attagene CIS-factorial TA basal promoter reporter; actives raise or lower the signal
Summary of the method: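 Transient MRTU transfection of HepG2 preceded 24 h compound exposure. Reporter mRNA levels were then read by RT-PCR with capillary electrophoresis, and this background-control endpoint was fitted bidirectionally to DMSO.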

[15] = molecular target: Heat shock factor protein 1 (Homo sapiens) (UniProt Q00613); test: ATG_HSE_CIS: Attagene CIS-FACTORIAL HepG2 Assay for human Heat Shock Transcription Factor 1 (HSE) (AID 2282953); conditions: HepG2 HSE cis-reporter, Attagene RNA transcription; actives raise or lower the signal
Heat shock factor protein 1 (Homo sapiens), sequence (Q00613 whole entry, looked up): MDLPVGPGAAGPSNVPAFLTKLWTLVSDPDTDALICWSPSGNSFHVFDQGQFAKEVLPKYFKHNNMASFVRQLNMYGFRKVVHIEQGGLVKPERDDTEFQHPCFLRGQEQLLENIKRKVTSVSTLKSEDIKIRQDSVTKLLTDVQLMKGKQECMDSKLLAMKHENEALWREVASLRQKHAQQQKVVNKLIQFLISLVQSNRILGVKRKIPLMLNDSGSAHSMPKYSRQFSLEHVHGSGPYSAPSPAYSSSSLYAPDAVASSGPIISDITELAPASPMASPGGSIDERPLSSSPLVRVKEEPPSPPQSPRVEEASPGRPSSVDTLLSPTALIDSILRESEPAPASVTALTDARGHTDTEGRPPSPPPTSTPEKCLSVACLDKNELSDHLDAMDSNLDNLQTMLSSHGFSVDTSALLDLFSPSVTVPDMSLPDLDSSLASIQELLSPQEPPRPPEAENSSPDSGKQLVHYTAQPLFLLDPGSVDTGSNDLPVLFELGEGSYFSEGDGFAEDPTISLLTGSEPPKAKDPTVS
Summary of the method: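 Using HepG2 with transfected cis-driven reporter constructs, compound effects on endogenous factor activity are scored as reporter mRNA change at 24 h. Detection: RT-PCR, HpaI digestion, capillary electrophoresis; bidirectional fitting to DMSO.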

[16] = ATG_SREBP_CIS: Attagene CIS-FACTORIAL HepG2 Assay for human Sterol Regulatory Element Binding (SREBP) (AID 2282962); conditions: HepG2 Attagene cis-factorial SREBP reporter, mRNA; actives raise or lower the signal
Summary of the method: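 HepG2 cells transiently transfected with multiplexed cis-element reporter units report endogenous transcription factor activity. After 24 h of chemical exposure, reporter mRNA was quantified by RT-PCR, 6-FAM labelling, HpaI digestion and capillary electrophoresis; bidirectional fits used DMSO as baseline.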

[17] = ATG_Sox_CIS: Attagene CIS-FACTORIAL HepG2 Assay for human SRY-box transcription factor (SOX) (AID 2282960); conditions: HepG2 Attagene cis-factorial SOX reporter, mRNA; actives raise or lower the signal
Summary of the method: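 HepG2 cells transiently transfected with cis-element-driven multiple reporter transcription units, dosed 24 h; reporter mRNA measured by RT-PCR, FAM labelling, HpaI digestion and capillary electrophoresis. Bidirectional fit versus DMSO baseline.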

[18] = ATG_PPRE_CIS: Attagene CIS-FACTORIAL HepG2 Assay for human Peroxisome Proliferator-activated Response Element (PPRE) (AID 2282958); conditions: HepG2 PPRE cis-element reporter, Attagene transcription factor profiling; actives raise or lower the signal
Summary of the method: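 HepG2 cells transiently transfected with multiplexed cis-element reporter units measure endogenous transcription factor activity. After 24 h compound exposure, reporter mRNA is quantified by RT-PCR, 6-FAM labeling, HpaI digestion and capillary electrophoresis; bidirectional fits are made against DMSO baseline.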

Measured: AC50

COC(=O)c1ccc(C(=O)OC)cc1
not listed: [15] | [16] | [17] | [18]
inactive: all other assays above

CC/C=C\CCCCO
not listed: [8] | [17] | [18]
inactive: all other assays above

O=C(O)c1cccc(Cl)n1
not listed: [8] | [11] | [18]
inactive: all other assays above

CCCCCCCC(=O)N(C)C
active: [10] 42.4 µM
not listed: [5]
inactive: all other assays above

CCCCCCCCCCCCOC(C)=O
not listed: [5] | [8]
inactive: all other assays above

c1ccc(Sc2ccccc2)cc1
active: [10] 62.7 µM
not listed: [8] | [11] | [18]
inactive: all other assays above

C=C(C)C(N)=O
not listed: [5] | [11] | [17] | [18]
inactive: all other assays above

CCCCCC#CC(=O)OC
active: [10] 20.2 µM
not listed: [5] | [13]
inactive: all other assays above

CC(C)C(=O)c1ccccc1
not listed: [8] | [11] | [17]
inactive: all other assays above

O=[N+]([O-])c1cc(N(CCO)CCO)ccc1NCCO
not listed: [8] | [13] | [18]
inactive: all other assays above

C[N+](C)(C)CCO
not listed: [5] | [15] | [17]
inactive: all other assays above

C=CC(=O)OCCCCCC
active: [10] 59.6 µM
not listed: [8] | [11] | [13] | [18]
inactive: all other assays above

CCCCCCCCOC(C)=O
active: [10] 73.1 µM
not listed: [5] | [8] | [13]
inactive: all other assays above

OC[C@@H](O)[C@H](O)[C@@H](O)[C@@H](O)CO
active: [10] 37.2 µM
not listed: [8] | [18]
inactive: all other assays above
